In all, about 410,000 compounds went through this assay and about 310 (0.076%) were called active. Another 2% or so got no clear call; they are omitted. The list comes from a sample in which actives are over-represented; it also holds similar structures and randomly drawn compounds. A number with no mark means an inactive call. The call rests on the fitted dose curve; in most records, active means well fitted activation curve with a large enough effect; inconclusive means small, poorly fitted or top-dose-only effect, or another doubt; inactive means no such curve, though single readings can be large or run the other way.
molecular target: Parathyroid hormone/parathyroid hormone-related peptide receptor (Homo sapiens) (UniProt Q03431); experiment: qHTS for PTHR1 Agonists: Primary Screen; settings: HEK293 GP2 PTHR1 cells, GloSensor cAMP luminescence, 1 h; series mostly up to 115 µM; activation: at the top concentration; further: nearly all actives have a fitted effect of over 55% in size
Sequence (Q03431 whole entry, looked up): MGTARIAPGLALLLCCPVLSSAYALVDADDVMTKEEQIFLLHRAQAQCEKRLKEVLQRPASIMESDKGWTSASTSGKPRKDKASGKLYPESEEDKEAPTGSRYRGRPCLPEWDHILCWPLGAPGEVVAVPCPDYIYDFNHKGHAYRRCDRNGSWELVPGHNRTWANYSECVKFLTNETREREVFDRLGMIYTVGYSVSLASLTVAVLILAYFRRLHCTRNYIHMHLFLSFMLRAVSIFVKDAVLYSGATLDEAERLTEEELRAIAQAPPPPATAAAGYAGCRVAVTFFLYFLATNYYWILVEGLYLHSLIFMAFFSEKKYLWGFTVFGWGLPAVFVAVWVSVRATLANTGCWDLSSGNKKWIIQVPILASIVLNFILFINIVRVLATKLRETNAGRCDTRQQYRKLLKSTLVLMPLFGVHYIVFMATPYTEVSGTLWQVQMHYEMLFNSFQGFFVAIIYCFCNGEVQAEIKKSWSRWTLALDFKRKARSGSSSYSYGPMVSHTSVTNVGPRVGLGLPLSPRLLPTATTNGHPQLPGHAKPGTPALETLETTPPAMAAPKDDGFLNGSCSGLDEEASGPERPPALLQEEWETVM
Source text: The goal of the proposed studies is to discover new compounds that act as potent agonists on the parathyroid hormone receptor type-1 (PTHR1). The PTHR1 plays critical roles in maintaining blood calcium and phosphate levels, as well as in controlling bone remodeling. PTHR1 agonists could thus be useful for treating diseases such as hypoparathyroidism and osteoporosis. In the former disease, an agonist drug would help maintain normal blood calcium and phosphate levels under conditions of parathyroid hormone deficiency. In the latter disease, an agonist drug would stimulate new bone formation and thus reduce the risk of fracture, under conditions of bone fragility, as occurs in aging.
To that end, we performed a quantitative high-throughput screening (qHTS) of the Molecular Libraries Probe Centers Network (MLPCN) compound libraries at the NIH Chemical Genomics Center (NCGC) for the parathyroid hormone receptor type-1 (PTHR1) using a unique HEK-293-derived cell line (GP2) that expresses the PTHR1 and a glosensor cAMP reporter construct.
NIH Molecular Libraries Probe Production Centers Network [MLPCN]
NIH Chemical Genomics Center [NCGC]
Assay Submitter (PI): Thomas Gardella, Massachusetts General Hospital
4 microL are dispensed into a 1536-well micro plate to yield 3,000 cells/well. The plates are then incubated overnight, after which 4 microL of 0.5 mM of BIoTium Luciferin plus 0.5 mM IBMX are added. They are then incubated at 37 degree for one hour before 23 nL of compounds are added through pinning and then incubated at 37 degree again for another hour. After the plates are kept at room temperature for 15 min before they are read on the ViewLux to measure luminescence.
Potency means the concentration at half of the fitted maximal effect.

Compound	activation [%]	outcome	Potency
COc1ccccc1CNc1ccc(-c2nc(-c3ccccc3C)no2)cc1[N+](=O)[O-]		inactive	
Cc1ccc(OCC(=O)Nc2ccc(Cl)c(-c3nc4ccccc4[nH]3)c2)cc1C	-22.3		
Cc1cccc(C)c1-n1ncc(C(=O)NCCCN2CCCCC2)c1C1CCN(C(=O)OC(C)(C)C)CC1			14.1 µM (active)
Cc1c(Cl)cccc1NC(=O)N1CCN(C(=O)c2nsc3ccccc23)CC1		inactive	
CCCCN(C)CCCNC(=O)CN1N=C(c2ccc(OC)cc2)CCC1=O	13.6		
CCN(C(=O)Cn1cnc2sc(C)c(S(=O)(=O)N3CCN(c4ncccn4)CC3)c2c1=O)c1ccccc1F	-22.9		
CCOc1ccc(N(Cc2ccccc2)C(=O)c2nc(S(C)(=O)=O)ncc2Cl)cc1	-96.5		
O=C(NC1CCCCC1)c1ccc(Cn2c(SCc3ccccc3)nc3cccnc32)cc1		inactive	
COc1cc(C(=O)NCCS(=O)(=O)N2CCN(c3ccccc3)CC2)cc(OC)c1OC		inactive	
CC(=O)c1ccc(N2CCN(c3nc4c(S(=O)(=O)c5ccccc5)nnn4c4ccc(Cl)cc34)CC2)cc1	-11.3		
CCCC(=O)N1CCN(c2nc3c(OC)ccc(C)c3s2)CC1		inactive	
COc1ccc(-n2c(SCC(=O)Nc3ccc(Cl)c(C)c3)nc3n[nH]c(C)c3c2=N)cc1		inactive	
CCOC(=O)C1CCN(c2ncnc3c2c(-c2ccccc2)cn3-c2cccc(C)c2)CC1	-9.28		
CCOc1ccc(C2C(C(=O)Nc3ccc(Cl)cc3)=C(C)Nc3nc(C(F)(F)F)nn32)cc1 (configuration not stated)		inactive	
CCCn1c2ccccc2c2cnn(CC(=O)N(C)c3ccccc3CC)c(=O)c21	-5.63		
CSc1nn(Cc2cccc(C)c2)c(N)c1S(=O)(=O)c1ccccc1		inactive	
Cc1ccccc1-c1nc2scc(CCNC(=O)C(=O)Nc3ccc(F)cc3F)n2n1	-0.325		
c1ccc(CSc2ncnc3c2sc2nc(N4CCOCC4)c4c(c23)CCCC4)cc1		inactive [at 57.5 µM]	
CCOc1ccccc1N(CC)C(=O)Nc1cn(C)c(=O)c2ccccc12		inactive	
NS(=O)(=O)c1ccc(CCNC(=O)CCCn2c(SCC(=O)N3CCCC3)nc3ccsc3c2=O)cc1			21.6 µM (active)
COc1ccc(CCNC(=O)c2nn(C)c3c2CSc2ccccc2-3)cc1OC	-94		
Cc1ccc(NC(=O)CN2C(=O)CC(C)Sc3ccccc32)c(C)c1 (configuration not stated)		inactive	
COC(=O)c1cc(NC(=O)c2sc3ccccc3c2Cl)cc(C(=O)OC)c1	-7.08		
COC(=O)c1cc2occc2n1Cc1nc(-c2ccc(C)cc2)oc1C	-6.46		

Compound	activation [%]	outcome	Potency
CCOc1ccccc1CNC(=O)Nc1cn(CC(C)C)c(=O)c2ccccc12	5.27		
COc1ccc(-c2noc(CCC(=O)N(C)c3ccccc3C)n2)cc1	-19.3		
CC(CCCc1ccccc1)NC(=O)c1nn(-c2ccc(Cl)cc2)nc1CO (configuration not stated)	-11		
COc1ccccc1CNC(=O)CS(=O)(=O)c1cccc2nsnc12	-27.3		
Cc1ccc(C)c(NC(=O)Cn2ccn(-c3ccc(F)cc3)c(=O)c2=O)c1	-0.697		
CCOC(=O)N1CCc2c(sc3c2C(=O)NC(c2ccccc2F)N3)C1 (configuration not stated)		inactive	
Cn1c(=O)[nH]c(=O)c2c1nc(NCCc1ccccc1)n2Cc1ccc(F)cc1	-6.1		
CCOc1cc(CNC(=O)c2sc3ncnc(N(C)C4CCCCC4)c3c2C)ccc1OC	-11.1		
CCCCn1c(SCC(=O)N2CCCC2=O)nc2cc(S(N)(=O)=O)ccc21		inactive	
COc1ccccc1NC(=O)C(=O)c1cc(C)n(-c2ccccc2F)c1C	-6.56		
COc1ccc(-n2nc(C(=O)NCCc3ccc(Cl)cc3)c3c4ccccc4n(C)c3c2=O)cc1Cl		inactive	
O=C(NCCc1ccccc1)C(=O)NCC(c1ccco1)S(=O)(=O)c1ccccc1 (configuration not stated)	-7.91		
O=C(Nc1ccc2nc(SCC(=O)N3CCc4ccccc43)sc2c1)c1ccccc1F		inactive	
CC(=O)c1ccc(NC(=O)C2CCN(S(=O)(=O)c3c(C)noc3/C=C/c3ccc(C)cc3)CC2)cc1		inactive	
Cn1c(COc2ccccc2C(C)(C)C)nc2ccccc21	-14.1		
Cn1c(=O)sc2cc(NS(=O)(=O)c3ccc(C(C)(C)C)cc3)ccc21		inactive	
Cc1nc2ccn(Cc3cccnc3)c(=O)c2cc1C(=O)N1CCN(c2ccccc2F)CC1		inactive	
CSc1ccc(CCNC(=O)c2cnn(-c3ccccc3)c2-n2cccc2)cc1	-0.368		
Cc1ccc(CNC(=O)CCc2c(C)nc3nc(CNC(=O)OC(C)(C)C)nn3c2C)cc1	-17.4		
Cc1ccc(Cc2cnc(N)s2)o1			3.55 µM (active)
COc1cccc2c1cc1c(=O)n(CC(=O)N3CCN(c4ccccc4)CC3)nc(C)n12		inactive	
CCN(Cc1ccccc1)Cc1c(O)ccc2c(=O)c(-c3ccc(Cl)cc3Cl)coc12		inactive	
O=C(CSc1nccn1C1CCCC1)Nc1cc(C(F)(F)F)ccc1Cl	-85.1		
